# Reference: PubChem BioAssay
# A number with no mark means an inactive call. The list shows a part of the results. Activity calls are given as the source filed them. Cut-off read from the data, not from the text of the source, unless noted: active = inhibition above about 14%; inactive = the rest.
# What was measured:
# [1] = suppression of KLF5 promoter-driven luciferase – DLD-1 cells, luminescence, confirmation (AID 1834;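 active = inhibition above a set limit taken from the earlier primary screen, cut at about 63% in these data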;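 note: 0% = DMSO wells and 100% = LY294002 at 200 µM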); conditions: DLD-1 KLF5 promoter firefly luciferase reporter, at 4 µM, hits give high values
# [2] = IEC-6 intestinal cell killing – luminescence, triplicate, cytotoxicity control for KLF5 inhibitor project (AID 1905; in the data active = inhibition above about 23%;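 note: cells exposed to compounds for 48 hours before viability read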); conditions: IEC-6 rat intestinal cells, viability luminescence; at 4 µM; hits give high values
# [3] = biological target: Glutathione S-transferase omega-1 (Homo sapiens) (UniProt P78417); test: recombinant GSTO1 blockers, retest – biochemical, fluorescence polarization, triplicate, counter-screen for RBBP9 inhibitor project, confirmation (AID 2176;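 active = inhibition above the primary screen's cutoff, its mean inhibition plus 3 SD, cut at about 35% in these data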;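 note: loss of polarization as inhibitors block binding of rhodamine sulfonate ester activity probe; 0% = GSTO1 with DMSO and 100% = wells lacking GSTO1 enzyme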); conditions: recombinant GSTO1, probe fluorescence polarization; at 5.96 µM; hits give high values
# Chain of Glutathione S-transferase omega-1 (Homo sapiens) (P78417 whole entry, looked up): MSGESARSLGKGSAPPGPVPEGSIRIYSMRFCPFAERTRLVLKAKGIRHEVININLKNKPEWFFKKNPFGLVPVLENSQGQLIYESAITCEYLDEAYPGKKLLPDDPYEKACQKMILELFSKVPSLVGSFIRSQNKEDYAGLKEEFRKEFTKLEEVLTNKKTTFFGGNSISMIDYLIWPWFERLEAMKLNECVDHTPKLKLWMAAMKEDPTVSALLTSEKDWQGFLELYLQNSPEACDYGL
# [4] = biological target: Platelet-activating factor acetylhydrolase (Homo sapiens) (UniProt Q13093); test: inhibition of plasma PAF acetylhydrolase – biochemical, fluorescence polarization, human, confirmation (AID 463230;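 active = mean inhibition of the triplicate above the hit cutoff set for the earlier primary screen, cut at about 25% in these data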;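 note: 0% = enzyme with DMSO and 100% = wells lacking pPAFAH enzyme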); conditions: recombinant pPAFAH, FP-Rh probe fluorescence polarization; at 3.39 µM; hits give high values
# Chain of Platelet-activating factor acetylhydrolase (Homo sapiens) (Q13093 whole entry, looked up): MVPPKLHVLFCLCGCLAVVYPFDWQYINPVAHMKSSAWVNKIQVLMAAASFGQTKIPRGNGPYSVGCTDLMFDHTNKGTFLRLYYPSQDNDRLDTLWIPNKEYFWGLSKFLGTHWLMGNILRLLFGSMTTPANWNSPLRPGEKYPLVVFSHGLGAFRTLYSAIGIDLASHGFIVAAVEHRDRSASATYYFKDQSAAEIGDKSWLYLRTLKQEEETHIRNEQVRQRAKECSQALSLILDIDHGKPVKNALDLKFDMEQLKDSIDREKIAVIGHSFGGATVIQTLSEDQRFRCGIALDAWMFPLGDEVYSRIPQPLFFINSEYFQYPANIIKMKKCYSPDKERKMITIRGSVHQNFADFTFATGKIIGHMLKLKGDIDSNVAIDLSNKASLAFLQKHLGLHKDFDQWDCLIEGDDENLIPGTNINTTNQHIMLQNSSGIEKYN
# [5] = reduced OD of T4-infected AddAB+ E. coli – absorbance, E. coli V3065, T4 phage, triplicate, AddAB inhibitor project, confirmation (AID 488942;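 active = mean inhibition above a set limit taken from the earlier primary screen, cut at about 13% in these data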;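 note: higher means less bacterial growth since AddAB block lets phage replicate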); conditions: E. coli V3065 expressing H. pylori AddAB, at 11.9 µM, hits give high values, T4 phage with gene 2 nonsense mutations
# [6] = reduced OD of phage-infected RecBCD+ V66 E. coli – absorbance, mutant T4 phage, counter-screen for AddAB inhibitor project (AID 488955;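 active = mean inhibition above the mean of solvent-only control wells plus 3 SD, cut at about 4% in these data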;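 note: optical density read after an 18 h incubation at 37 °C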); conditions: OD growth, at 11.9 µM, hits give high values
# [7] = bacterial growth inhibitors – absorbance, counter-screen for AddAB inhibitor project, confirmation (AID 488956; in the data active = inhibition above about 25%); conditions: bacterial viability, absorbance (AddAB counterscreen); at 11.9 µM; hits give high values
# [8] = reduced OD of V66 E. coli with T4 gene 2 phage – absorbance, RecBCD inhibitor project, confirmation (AID 651982;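 active = mean inhibition over triplicates exceeding the hit threshold derived in the original primary screen, cut at about 11% in these data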); conditions: E. coli V66 + T4 2- phage, growth OD; at 11.9 µM; hits give high values
# [9] = bacterial growth inhibition – absorbance, high throughput, counter-screen for RecBCD inhibitor project (AID 651983; in the data active = inhibition above about 20%;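 note: E. coli strain V66 grown with compound alone and no phage infection; 0% = bacteria with DMSO vehicle only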); conditions: E. coli viability, absorbance (OD) growth; at 11.9 µM; hits give high values
# [10] = reduced optical density, T4-challenged addAB+ bacteria – absorbance, E. coli V3065, T4 phage, counter-screen for RecBCD inhibitor project, confirmation (AID 651984;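 active = mean inhibition above the solvent-only control wells' mean plus 3 SD, cut at about 22% in these data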;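 note: higher means less bacterial growth from phage killing when AddAB is blocked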); conditions: E. coli expressing H. pylori AddAB + T4 phage, OD growth; at 11.9 µM; hits give high values; gene 2 mutant T4, recBCD-deleted host
# [11] = test system: HIV-1 integrase (multimerization); test: stimulation of HIV-1 integrase oligomerization – biochemical, TR-FRET, counter-screen for LEDGF/p75 integration inhibitor project (AID 1053131; in the data active = activation above about 8.9%); conditions: TR-FRET HIV-1 integrase multimerization, at 7.7 µM, hits give high values
# [12] = compounds disturbing TR-FRET signal readout – biochemical, HIV-1 IN multimerization, artefact control for LEDGF/p75-dependent integration inhibitor project, confirmation (AID 1053135;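 active = inhibition above the mean over all tested compounds plus 3 SD, which no compound reached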;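 note: 0% = integrase with antibodies and DMSO and 100% = antibodies without integrase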); conditions: TR-FRET optical interference counterscreen, at 7.7 µM, hits give high values
# [13] = test system: HIV-1 integrase / human LEDGF/p75 complex; test: blockers of LEDGF/p75-dependent integrase activity – biochemical, TR-FRET, confirmation (AID 1053136); conditions: TR-FRET LEDGF/p75-dependent HIV-1 integration, at 3.7 µM, hits give high values
# [14] = biological target: Nuclear receptor coactivator 1 (Homo sapiens) (UniProt Q15788); test: NCOA1 GAL4-fusion reporter inhibition – cell-based, luminescence, quadruplicate, confirmation (AID 588820;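 active = mean inhibition above 46.68%, the untreated control wells mean plus 3 SD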;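 note: 0% = DMSO wells and 100% = gossypol 36 µM treated wells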); conditions: HEK293 GAL4-SRC1 luciferase reporter, at 3.6 µM, hits give high values
# Chain of Nuclear receptor coactivator 1 (Homo sapiens) (Q15788 whole entry, looked up, the tested form may be a part): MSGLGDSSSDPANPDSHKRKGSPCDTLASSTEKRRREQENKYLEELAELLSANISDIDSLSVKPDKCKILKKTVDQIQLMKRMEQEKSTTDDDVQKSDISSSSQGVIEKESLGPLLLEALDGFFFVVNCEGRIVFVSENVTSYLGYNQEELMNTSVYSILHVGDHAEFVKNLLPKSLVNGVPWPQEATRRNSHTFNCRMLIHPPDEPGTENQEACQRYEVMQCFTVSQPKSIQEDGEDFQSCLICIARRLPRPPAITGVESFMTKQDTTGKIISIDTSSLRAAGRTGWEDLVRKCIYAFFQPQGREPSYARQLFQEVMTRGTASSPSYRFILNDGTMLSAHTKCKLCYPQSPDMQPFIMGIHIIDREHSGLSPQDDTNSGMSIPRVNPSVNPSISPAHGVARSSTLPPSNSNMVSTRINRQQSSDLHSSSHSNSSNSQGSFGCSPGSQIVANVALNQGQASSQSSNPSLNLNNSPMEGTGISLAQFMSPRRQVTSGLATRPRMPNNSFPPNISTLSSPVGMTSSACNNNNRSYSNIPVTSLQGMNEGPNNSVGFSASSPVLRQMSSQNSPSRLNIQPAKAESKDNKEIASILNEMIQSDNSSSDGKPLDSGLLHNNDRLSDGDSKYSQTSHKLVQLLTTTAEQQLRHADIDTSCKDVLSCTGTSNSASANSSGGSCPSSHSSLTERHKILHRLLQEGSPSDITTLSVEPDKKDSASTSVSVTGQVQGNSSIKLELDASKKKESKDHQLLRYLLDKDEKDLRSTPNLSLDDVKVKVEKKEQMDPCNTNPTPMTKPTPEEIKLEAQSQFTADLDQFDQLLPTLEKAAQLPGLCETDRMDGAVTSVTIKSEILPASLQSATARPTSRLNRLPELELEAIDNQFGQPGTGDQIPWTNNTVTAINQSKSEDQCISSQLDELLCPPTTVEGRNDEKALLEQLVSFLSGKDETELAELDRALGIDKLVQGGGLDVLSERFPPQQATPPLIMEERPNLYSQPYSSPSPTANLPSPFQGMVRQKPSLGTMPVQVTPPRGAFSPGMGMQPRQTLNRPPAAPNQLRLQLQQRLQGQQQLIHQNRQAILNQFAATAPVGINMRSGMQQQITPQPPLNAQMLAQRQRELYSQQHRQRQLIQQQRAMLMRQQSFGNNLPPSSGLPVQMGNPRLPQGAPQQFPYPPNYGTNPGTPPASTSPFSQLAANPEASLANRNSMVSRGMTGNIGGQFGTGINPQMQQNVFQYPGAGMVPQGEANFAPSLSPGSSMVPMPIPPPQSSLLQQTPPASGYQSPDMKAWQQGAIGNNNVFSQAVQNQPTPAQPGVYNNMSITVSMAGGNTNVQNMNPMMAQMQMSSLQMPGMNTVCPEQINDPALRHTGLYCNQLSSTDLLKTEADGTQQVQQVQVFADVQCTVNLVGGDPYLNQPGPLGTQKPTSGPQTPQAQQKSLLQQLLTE
# [15] = repression of VP16-driven luciferase reporter – cell-based, luminescence, high throughput, counter-screen for SRC1 inhibitor project (AID 588824; in the data active = inhibition above about 25%); conditions: cell-based VP16 transactivation luciferase luminescence; at 3.6 µM; hits give high values
# [16] = biological target: Peroxisome proliferator-activated receptor gamma (Homo sapiens) (UniProt P37231); test: retested PPARg-SRC-2 recruitment enhancers – biochemical, HTS, confirmation (AID 1297; in the data active = activation above about 22%;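 note: 0% = vehicle alone and 100% = reference agonist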); conditions: biochemical SRC-2 recruitment by PPARgamma; at 8 µM; hits give high values
# Chain of Peroxisome proliferator-activated receptor gamma (Homo sapiens) (P37231 whole entry, looked up): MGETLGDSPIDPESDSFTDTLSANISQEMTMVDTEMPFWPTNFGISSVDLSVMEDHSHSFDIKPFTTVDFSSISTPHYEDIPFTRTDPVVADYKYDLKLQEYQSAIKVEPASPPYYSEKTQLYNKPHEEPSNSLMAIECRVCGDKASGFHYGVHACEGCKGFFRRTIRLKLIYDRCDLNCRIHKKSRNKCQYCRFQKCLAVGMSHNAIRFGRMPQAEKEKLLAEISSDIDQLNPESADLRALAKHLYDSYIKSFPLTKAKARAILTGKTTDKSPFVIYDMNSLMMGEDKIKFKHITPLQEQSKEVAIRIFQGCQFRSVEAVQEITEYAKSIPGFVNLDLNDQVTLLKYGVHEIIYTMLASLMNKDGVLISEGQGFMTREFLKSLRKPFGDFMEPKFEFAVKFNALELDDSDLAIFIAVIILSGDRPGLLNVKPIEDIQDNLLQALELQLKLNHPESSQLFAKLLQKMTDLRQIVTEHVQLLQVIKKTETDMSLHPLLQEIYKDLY
# [17] = biological target: Peroxisome proliferator-activated receptor gamma (Homo sapiens) (UniProt P37231); test: retest of SRC-1 recruitment enhancers for PPARgamma – biochemical, confirmation (AID 1300; in the data active = activation above about 20%;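 note: 0% = vehicle wells and 100% = reference agonist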); conditions: PPARgamma–SRC-1 coactivator recruitment biochemical assay; at 8 µM; hits give high values
# [18] = biological target: Peroxisome proliferator-activated receptor gamma (Homo sapiens) + Nuclear receptor coactivator 3 (Homo sapiens) (UniProt P37231+Q9Y6Q9); test: agonists promoting SRC-3 binding to PPARgamma – biochemical, confirmation (AID 1301; in the data active = activation above about 24%;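 note: 0% = vehicle wells and 100% = reference agonist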); conditions: biochemical PPARgamma-SRC-3 coactivator recruitment, agonist mode; at 8 µM; hits give high values
# [19] = biological target: Protein-arginine deiminase type-4 (Homo sapiens) (UniProt Q9UM07); test: protein arginine deiminase 4 blockade, retest – biochemical, fluorescence polarization, confirmation (AID 488796;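 active = mean inhibition across replicates above the hit cutoff set by the earlier primary screen, cut at about 15% in these data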;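 note: inhibitors block active-site labeling by the probe so polarization falls; 0% = PAD4 with probe and DMSO and 100% = probe without PAD4 enzyme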); conditions: recombinant PAD4, RCA probe fluorescence polarization; at 6.36 µM; hits give high values
# Chain of Protein-arginine deiminase type-4 (Homo sapiens) (Q9UM07 whole entry, looked up): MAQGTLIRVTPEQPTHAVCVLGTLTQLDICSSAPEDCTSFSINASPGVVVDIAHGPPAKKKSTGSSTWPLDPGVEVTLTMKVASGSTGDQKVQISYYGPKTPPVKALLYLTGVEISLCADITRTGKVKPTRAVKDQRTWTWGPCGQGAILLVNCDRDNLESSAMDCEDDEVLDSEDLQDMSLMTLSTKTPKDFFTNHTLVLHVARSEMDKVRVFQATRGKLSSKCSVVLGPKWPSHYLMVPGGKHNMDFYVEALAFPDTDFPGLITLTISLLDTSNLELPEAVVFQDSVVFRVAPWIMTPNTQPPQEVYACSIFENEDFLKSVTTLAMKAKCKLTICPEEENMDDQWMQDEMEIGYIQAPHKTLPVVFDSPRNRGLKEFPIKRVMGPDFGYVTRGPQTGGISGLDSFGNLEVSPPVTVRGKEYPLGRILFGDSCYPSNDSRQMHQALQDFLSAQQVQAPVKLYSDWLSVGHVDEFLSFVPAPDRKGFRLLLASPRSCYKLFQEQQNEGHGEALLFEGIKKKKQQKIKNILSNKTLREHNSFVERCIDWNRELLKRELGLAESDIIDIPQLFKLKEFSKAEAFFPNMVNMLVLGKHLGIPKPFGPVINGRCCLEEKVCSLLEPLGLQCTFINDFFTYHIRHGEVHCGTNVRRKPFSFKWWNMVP
# [20] = biological target: Serine protease HTRA1 (Homo sapiens) (UniProt Q92743); test: confirming inhibition of human HTRA1 – biochemical, fluorescence polarization, confirmation (AID 540248;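 active = mean inhibition over three repeats above a set limit taken from the earlier primary screen, cut at about 37% in these data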;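 note: 0% = HTRA1 with DMSO and 100% = wells lacking HTRA1; inhibitors block probe binding so polarization drops and inhibition rises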); conditions: recombinant HTRA1, FP-rhodamine activity-based probe, at 5.96 µM, hits give high values
# [21] = BSA probe fluorescence interference – biochemical, TAMRA-labeled BSA, counter-screen for TCR-CD3 interaction inhibitor project (AID 652035; in the data active = inhibition above about 23%;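 note: 0% = buffer low control and 100% = reference high control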); conditions: TAMRA-labeled BSA probe fluorescence counterscreen; at 9.4 µM; hits give high values
# [22] = test system: T-cell receptor (TCR)-CD3 interaction, human; test: blockers of TCR binding to CD3 – biochemical, fluorescence, TAMRA-labeled TCR probe, confirmation (AID 652036; in the data active = inhibition above about 19%); conditions: TAMRA-labeled TCR probe fluorescence binding assay; at 9.4 µM; hits give high values
# [23] = biological target: (Lyso)-N-acylphosphatidylethanolamine lipase (Mus musculus) (UniProt Q8VD66); test: mouse ABHD4 hydrolase blockers, triplicate – biochemical, fluorescence polarization, confirmation (AID 720658;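 active = mean inhibition across replicates above the hit cutoff set in the primary screen, cut at about 30% in these data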;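 note: 0% = wild-type ABHD4 with DMSO and 100% = catalytically dead S159A mutant with DMSO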); conditions: purified mABHD4, FP-Rh probe fluorescence polarization; at 8.92 µM; hits give high values
# Chain of (Lyso)-N-acylphosphatidylethanolamine lipase (Mus musculus) (Q8VD66 whole entry, looked up): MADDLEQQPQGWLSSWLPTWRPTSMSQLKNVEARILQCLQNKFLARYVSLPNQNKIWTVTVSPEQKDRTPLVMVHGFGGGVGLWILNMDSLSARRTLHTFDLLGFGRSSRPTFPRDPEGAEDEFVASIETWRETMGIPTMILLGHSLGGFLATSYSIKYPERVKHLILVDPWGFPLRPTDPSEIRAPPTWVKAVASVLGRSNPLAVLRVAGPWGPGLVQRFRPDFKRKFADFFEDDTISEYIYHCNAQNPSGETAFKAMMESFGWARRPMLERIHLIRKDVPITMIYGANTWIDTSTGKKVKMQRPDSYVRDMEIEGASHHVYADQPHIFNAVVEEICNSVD
# [24] = test system: Fam108b (Abhd17b) serine hydrolase [Mus musculus]; test: inhibition of Fam108b (Abhd17b) hydrolase – biochemical, fluorescence polarization, triplicate, counter-screen for RBBP9 inhibitor project, confirmation (AID 1978;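 active = inhibition above a limit from the primary screen, the mean over all compounds plus 3 SD, cut at about 19% in these data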;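 note: 0% = median of active Fam108b wells and 100% = catalytically dead S170A mutant; inhibitors free the probe so polarization falls as inhibition rises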); conditions: recombinant Fam108b, FP-Rh probe fluorescence polarization; at 9.51 µM; hits give high values
# [25] = biological target: Bcl-2-like protein 1 (Homo sapiens) (UniProt Q07817); test: Bcl-xL BH3-peptide displacement, hit confirmation – biochemical, fluorescence polarization, counter-screen for MCL1 inhibitor project (AID 2166;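 active = inhibition above a cutoff equal to the mean inhibition of all tested compounds plus 3 SD, cut at about 30% in these data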); conditions: GST-Bcl-xL / FITC-Bim BH3 peptide FP binding; at 10.9 µM; hits give high values
# Chain of Bcl-2-like protein 1 (Homo sapiens) (Q07817 whole entry, looked up): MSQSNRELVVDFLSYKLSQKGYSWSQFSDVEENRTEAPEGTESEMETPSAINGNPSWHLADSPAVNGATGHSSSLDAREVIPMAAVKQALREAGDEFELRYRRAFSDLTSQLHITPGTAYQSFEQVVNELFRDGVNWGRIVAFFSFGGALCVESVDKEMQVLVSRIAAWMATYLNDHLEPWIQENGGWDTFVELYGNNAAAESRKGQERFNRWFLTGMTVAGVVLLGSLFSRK
# [26] = biological target: Induced myeloid leukemia cell differentiation protein Mcl-1 (Homo sapiens) (UniProt Q07820); test: MCL1-BIM peptide interaction disruptors – biochemical, fluorescence polarization, triplicate, confirmation (AID 2168;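 active = inhibition above the average of all tested compounds plus 3 SD, cut at about 40% in these data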;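 note: 0% = DMSO wells and 100% = unlabeled Bim-BH3 control peptide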); conditions: GST-MCL1 / FITC-Bim-BH3 fluorescence polarization; at 10.9 µM; hits give high values
# Chain of Induced myeloid leukemia cell differentiation protein Mcl-1 (Homo sapiens) (Q07820 whole entry, looked up): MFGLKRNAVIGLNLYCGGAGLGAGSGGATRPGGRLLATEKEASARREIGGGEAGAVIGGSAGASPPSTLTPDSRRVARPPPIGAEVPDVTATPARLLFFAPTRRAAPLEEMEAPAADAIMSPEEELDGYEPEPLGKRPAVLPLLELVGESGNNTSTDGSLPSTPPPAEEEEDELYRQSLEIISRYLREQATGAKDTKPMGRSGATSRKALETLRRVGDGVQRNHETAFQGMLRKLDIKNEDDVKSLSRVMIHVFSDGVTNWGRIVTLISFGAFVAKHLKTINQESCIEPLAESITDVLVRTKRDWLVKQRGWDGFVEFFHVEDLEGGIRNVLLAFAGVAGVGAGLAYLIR
# [27] = biological target: Protein phosphatase methylesterase 1 (Homo sapiens) (UniProt Q9Y570); test: human PME-1 methylesterase inhibition confirmation – biochemical, fluorescence polarization, FP-Rh probe, triplicate (AID 2171;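 active = inhibition above the hit cutoff set in the earlier primary screen, cut at about 27% in these data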;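 note: 0% = enzyme with DMSO and 100% = wells lacking PME-1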); conditions: recombinant PME-1, FP-Rh probe fluorescence polarization; at 5.9 µM; hits give high values
# Chain of Protein phosphatase methylesterase 1 (Homo sapiens) (Q9Y570 whole entry, looked up): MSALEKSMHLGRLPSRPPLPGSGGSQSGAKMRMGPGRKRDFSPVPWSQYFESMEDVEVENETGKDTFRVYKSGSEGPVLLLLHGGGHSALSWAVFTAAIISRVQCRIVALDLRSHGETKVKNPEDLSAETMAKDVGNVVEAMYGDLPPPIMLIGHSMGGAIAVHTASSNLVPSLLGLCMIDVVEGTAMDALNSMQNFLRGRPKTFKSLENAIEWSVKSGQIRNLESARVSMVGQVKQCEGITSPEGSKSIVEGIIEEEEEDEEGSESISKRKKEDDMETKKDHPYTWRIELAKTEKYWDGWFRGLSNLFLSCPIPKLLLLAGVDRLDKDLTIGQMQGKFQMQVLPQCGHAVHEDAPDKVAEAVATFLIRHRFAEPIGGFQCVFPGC
smiles,measurement,setting,value
Oc1cccc(/C=N/Nc2ccc(Cl)nn2)c1O,inhibition,[1],93.5% (active)
same,inhibition,[2],0.35%
same,inhibition,[3],7.85%
same,inhibition,[4],29.2% (active)
same,inhibition,[5],42.9% (active)
same,inhibition,[6],15.7% (active)
same,inhibition,[7],20.9%
same,inhibition,[8],7.26%
same,inhibition,[9],9.97%
same,inhibition,[10],26% (active)
same,activation,[11],10.1% (active)
same,inhibition,[12],-36.1%
same,inhibition,[13],10.1%
CCOc1cccc(=O)c2c(C)n(CC3CCCO3)c(C)c12 (stereo not drawn),activation,[11],2.93%
same,inhibition,[12],-10.4%
same,inhibition,[13],4.91%
CN(CC(=O)Nc1ccc(S(=O)(=O)N2CCCC2)cc1)Cc1ccc(Cl)c(Cl)c1,activation,[11],3.77%
same,inhibition,[12],-13.1%
same,inhibition,[13],5.4%
O=C(c1cccc(C(F)(F)F)c1)N1CC[C@H]2[C@H](CCCN2Cc2cc(F)cc(F)c2)C1,activation,[11],0.05%
same,inhibition,[12],-0.14%
same,inhibition,[13],-8.63%
Cc1oc2c(c1C(=O)N1CCOCC1)C(=O)c1ccccc1C2=O,inhibition,[3],29.9%
same,inhibition,[14],-13.7%
same,inhibition,[15],6.29%
same,activation,[11],-2.24%
same,inhibition,[12],11.3%
same,inhibition,[13],20.2% (active)
CN(C)c1ccc(N/C=C/C(=O)C(F)(F)F)cc1,activation,[16],21.7%
same,activation,[17],15.3%
same,activation,[18],12.7%
same,inhibition,[3],6.83%
same,inhibition,[4],-0.71%
same,inhibition,[19],1.99%
same,inhibition,[20],5.14%
same,inhibition,[21],0.92%
same,inhibition,[22],2.09%
same,inhibition,[23],2.7%
same,activation,[11],14.5% (active)
same,inhibition,[12],-51.7%
same,inhibition,[13],0%
Nc1ccc2nc3c(=O)[nH]c(=S)[nH]c3nc2c1,inhibition,[24],44.2% (active)
same,inhibition,[3],62% (active)
same,inhibition,[4],32.2% (active)
same,inhibition,[19],45.3% (active)
same,inhibition,[21],10.6%
same,inhibition,[22],120% (active)
same,inhibition,[23],53.5% (active)
same,activation,[11],48.6% (active)
same,inhibition,[12],-245%
same,inhibition,[13],83% (active)
O=C1OC(/C=C/c2ccccc2)=NC/1=C/c1ccco1,activation,[11],-0.93%
same,inhibition,[12],4.71%
same,inhibition,[13],-2.29%
Cc1c(CC(=O)N2CCN(C(=O)C3COc4ccccc4O3)CC2)c(=O)oc2c(O)c(O)ccc12 (stereo not drawn),inhibition,[25],69.1% (active)
same,inhibition,[26],89% (active)
same,inhibition,[4],78.1% (active)
same,inhibition,[20],88.8% (active)
same,inhibition,[21],-7.93%
same,inhibition,[22],60.5% (active)
same,inhibition,[23],16%
same,activation,[11],16.8% (active)
same,inhibition,[12],-84.6%
same,inhibition,[13],86.8% (active)
CCc1cc2cc(OC)ccc2nc1SCC(=O)Nc1cc(OC)c(OC)cc1C(=O)O,activation,[11],-3.01%
same,inhibition,[12],15.3%
same,inhibition,[13],5.77%
CN(C(=O)COC(=O)c1cc(-c2ccco2)nc2ccccc12)C1CCS(=O)(=O)C1 (stereo not drawn),inhibition,[25],34.6% (active)
same,inhibition,[26],95.6% (active)
same,inhibition,[3],38.5% (active)
same,inhibition,[21],3.94%
same,inhibition,[22],28.1% (active)
same,activation,[11],24.1% (active)
same,inhibition,[12],-121%
same,inhibition,[13],53.3% (active)
Cc1cc2c(c(=O)n1Cc1ccco1)C(c1ccccc1)C(C#N)=C(N)O2 (stereo not drawn),activation,[11],1.58%
same,inhibition,[12],-5.7%
same,inhibition,[13],-9.1%
Cc1ccc(/C=C/C(=O)Nc2ccc([N+](=O)[O-])c(NC(=O)/C=C/c3ccc(C)o3)c2)o1,activation,[11],14.2% (active)
same,inhibition,[12],-71.7%
same,inhibition,[13],41.9% (active)
Cc1ccc(-c2cnc(NC(=O)CCC(=O)N(C)Cc3ccccc3)n2C)cc1,activation,[11],0.12%
same,inhibition,[12],-0.61%
same,inhibition,[13],-6.89%
COc1cc(-c2nnc(NC(=O)CS(=O)(=O)c3ccc(Cl)cc3)o2)cc(OC)c1OC,activation,[11],0.46%
same,inhibition,[12],-2.3%
same,inhibition,[13],4.63%
CCOC(=O)c1ccc(Nc2cc3ccccc3c(=O)[nH]2)cc1,inhibition,[27],53.9% (active)
same,activation,[11],-1.62%
same,inhibition,[12],8.23%
same,inhibition,[13],29.8% (active)
COc1cc(/C=C2\CCCc3c2nc2ccccc2c3C(=O)O)cc(Cl)c1O,activation,[11],-1.15%
same,inhibition,[12],5.85%
same,inhibition,[13],-2.25%
CCOC(=O)c1c(C)oc2cc(Sc3ccccc3)c(O)c(O)c12,inhibition,[3],5.29%
same,activation,[11],0.78%
same,inhibition,[12],-2.84%
same,inhibition,[13],-5.02%
COc1ccc(S(=O)(=O)/N=C2\C=C(NS(=O)(=O)c3ccccc3)C(=O)c3ccccc32)cc1,inhibition,[3],72.9% (active)
same,activation,[11],-2.79%
same,inhibition,[12],10%
same,inhibition,[13],5.95%
COc1ccccc1C1C(C#N)=C(N)Oc2c1c(-c1ccccc1)nn2-c1ccccc1 (stereo not drawn),inhibition,[24],-8.81%
same,inhibition,[3],12.6%
same,inhibition,[19],2.3%
same,activation,[11],0.86%
same,inhibition,[12],-4.34%
same,inhibition,[13],1.22%
